{
  "source": "PubChem BioAssay",
  "key": {"[1]": {"system": "transactivating tegument protein VP16 (Human herpesvirus 1)", "assay": "VP16 transactivation reporter inhibitors, counter-screen for SRC2 inhibitor project, cell-based, luminescence, single concentration (AID 652007; in the data active = inhibition above about 36%)", "conditions": "cell-based VP16 transactivation luciferase reporter, at 8.9 µM, stronger effect = higher value"}, "[2]": {"biological_target": "Nuclear receptor coactivator 2 (Homo sapiens) (UniProt Q15596)", "sequence (Q15596 whole entry, looked up, the tested form may be a part)": "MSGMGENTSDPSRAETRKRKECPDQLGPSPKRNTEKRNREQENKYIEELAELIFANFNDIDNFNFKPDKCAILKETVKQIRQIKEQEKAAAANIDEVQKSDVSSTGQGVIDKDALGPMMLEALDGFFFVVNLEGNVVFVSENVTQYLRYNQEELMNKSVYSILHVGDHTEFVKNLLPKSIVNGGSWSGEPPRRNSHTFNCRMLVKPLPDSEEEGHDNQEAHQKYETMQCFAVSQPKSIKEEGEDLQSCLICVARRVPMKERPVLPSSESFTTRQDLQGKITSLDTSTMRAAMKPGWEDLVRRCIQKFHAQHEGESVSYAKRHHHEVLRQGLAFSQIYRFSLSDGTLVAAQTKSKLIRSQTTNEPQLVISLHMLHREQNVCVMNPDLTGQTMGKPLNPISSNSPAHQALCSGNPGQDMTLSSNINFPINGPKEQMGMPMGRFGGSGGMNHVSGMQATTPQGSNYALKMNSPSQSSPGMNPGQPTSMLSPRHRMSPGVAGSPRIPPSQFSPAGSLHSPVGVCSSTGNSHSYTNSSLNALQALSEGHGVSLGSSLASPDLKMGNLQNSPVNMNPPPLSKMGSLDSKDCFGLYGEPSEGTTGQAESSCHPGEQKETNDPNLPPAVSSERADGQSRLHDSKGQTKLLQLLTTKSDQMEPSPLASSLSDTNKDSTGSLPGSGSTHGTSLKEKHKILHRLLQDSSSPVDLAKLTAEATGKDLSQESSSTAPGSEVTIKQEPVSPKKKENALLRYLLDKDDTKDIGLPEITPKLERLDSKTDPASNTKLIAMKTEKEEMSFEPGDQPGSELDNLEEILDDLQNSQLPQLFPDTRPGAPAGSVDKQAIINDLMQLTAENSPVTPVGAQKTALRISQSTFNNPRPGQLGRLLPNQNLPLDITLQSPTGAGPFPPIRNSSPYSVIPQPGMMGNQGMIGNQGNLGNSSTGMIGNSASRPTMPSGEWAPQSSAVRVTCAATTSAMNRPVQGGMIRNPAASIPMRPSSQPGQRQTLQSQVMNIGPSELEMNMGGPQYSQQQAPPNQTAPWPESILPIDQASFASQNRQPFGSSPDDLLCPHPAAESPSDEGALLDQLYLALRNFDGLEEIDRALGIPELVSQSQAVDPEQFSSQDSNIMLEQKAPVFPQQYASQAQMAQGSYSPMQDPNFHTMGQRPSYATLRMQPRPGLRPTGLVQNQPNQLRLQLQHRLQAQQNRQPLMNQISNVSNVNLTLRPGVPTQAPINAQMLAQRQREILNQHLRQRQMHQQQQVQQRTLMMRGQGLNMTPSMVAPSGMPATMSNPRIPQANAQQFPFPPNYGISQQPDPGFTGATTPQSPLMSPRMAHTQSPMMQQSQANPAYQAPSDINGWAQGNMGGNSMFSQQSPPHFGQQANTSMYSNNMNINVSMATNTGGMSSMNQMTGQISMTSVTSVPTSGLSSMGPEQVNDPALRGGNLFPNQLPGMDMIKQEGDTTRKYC", "assay": "SRC2 coactivator transcriptional activity inhibitors, confirmation, cell-based, luminescence, HEK293, triplicate (AID 652008);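 note: 0% = DMSO-treated cells and 100% = Gossypol at 36 µM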", "conditions": "HEK293 GAL4-SRC2 luciferase reporter, at 8.9 µM, stronger effect = higher value"}},
  "note": "Unmarked numbers belong to inactive results. Active and inactive are the calls of the source.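 Rule for the calls, unless noted: active = mean inhibition above 46.5%, the solvent-only control mean plus 3 SD; inactive = the rest.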",
  "data": [
    {"smiles": "O=C(Cn1ncc2c([nH]c3ccccc32)c1=O)NCCc1ccccc1", "values": [
      {"measurement": "inhibition", "setting": "[1]", "value": 21.4, "unit": "%"},
      {"measurement": "inhibition", "setting": "[2]", "value": 12.2, "unit": "%"}
    ]},
    {"smiles": "Cn1cc(S(=O)(=O)Nc2ccc3c(c2)OCCO3)cn1", "values": [
      {"measurement": "inhibition", "setting": "[1]", "value": -16, "unit": "%"},
      {"measurement": "inhibition", "setting": "[2]", "value": 32.5, "unit": "%"}
    ]},
    {"smiles": "CCc1ccc(CCNC(=O)OCCCN2CCC3(CCC(c4ccccc4)CC3)C2=O)cc1", "note": "(centres undefined)", "values": [
      {"measurement": "inhibition", "setting": "[1]", "value": 5.9, "unit": "%"},
      {"measurement": "inhibition", "setting": "[2]", "value": 33.8, "unit": "%"}
    ]},
    {"smiles": "COc1cccc(/C=C2\\SC(=S)N(CCCC(=O)N3CCCCC3CCO)C2=O)c1", "note": "(centres undefined)", "values": [
      {"measurement": "inhibition", "setting": "[1]", "value": "51.2% (active)"},
      {"measurement": "inhibition", "setting": "[2]", "value": "52.2% (active)"}
    ]},
    {"smiles": "C=CCN(CC=C)C(=O)c1cccc(S(=O)(=O)N2c3ccccc3CC2C)c1", "note": "(centres undefined)", "values": [
      {"measurement": "inhibition", "setting": "[1]", "value": 24.9, "unit": "%"},
      {"measurement": "inhibition", "setting": "[2]", "value": 28.7, "unit": "%"}
    ]},
    {"smiles": "N/C(=N\\OC(=O)c1ccc2ccccc2c1)c1ccccn1", "values": [
      {"measurement": "inhibition", "setting": "[1]", "value": -38.3, "unit": "%"},
      {"measurement": "inhibition", "setting": "[2]", "value": -34.3, "unit": "%"}
    ]},
    {"smiles": "O=c1c2ccccc2sn1-c1ccccc1", "values": [
      {"measurement": "inhibition", "setting": "[1]", "value": -5.09, "unit": "%"},
      {"measurement": "inhibition", "setting": "[2]", "value": -17.8, "unit": "%"}
    ]},
    {"smiles": "CCOc1ccc(CN2CCNC(=O)C2CC(=O)NCCc2cnccn2)cc1", "note": "(centres undefined)", "values": [
      {"measurement": "inhibition", "setting": "[1]", "value": 10.4, "unit": "%"},
      {"measurement": "inhibition", "setting": "[2]", "value": -23.9, "unit": "%"}
    ]},
    {"smiles": "Cc1c(C=O)n(C)n(-c2ccccc2)c1=O", "values": [
      {"measurement": "inhibition", "setting": "[1]", "value": -14.4, "unit": "%"},
      {"measurement": "inhibition", "setting": "[2]", "value": 2.35, "unit": "%"}
    ]},
    {"smiles": "CCOC(=O)C1CCCCN1C(=O)CCc1c(C)nc2cc(-c3ccccc3)nn2c1C", "note": "(centres undefined)", "values": [
      {"measurement": "inhibition", "setting": "[1]", "value": -0.8, "unit": "%"},
      {"measurement": "inhibition", "setting": "[2]", "value": "70.2% (active)"}
    ]},
    {"smiles": "CCOC(=O)C1=C[C@@H](C(C)(C)C)N(S(=O)(=O)c2ccc(C)cc2)[C@H]1c1ccc(Cl)c(Cl)c1", "values": [
      {"measurement": "inhibition", "setting": "[1]", "value": 7.53, "unit": "%"},
      {"measurement": "inhibition", "setting": "[2]", "value": 17.4, "unit": "%"}
    ]},
    {"smiles": "CCOc1ccc(-c2c(C(=O)N/N=C/c3cccc(Br)c3)nnn2-c2nonc2N)cc1", "values": [
      {"measurement": "inhibition", "setting": "[1]", "value": -5.94, "unit": "%"},
      {"measurement": "inhibition", "setting": "[2]", "value": -23.4, "unit": "%"}
    ]}
  ]
}
